In PubChem BioAssay (NCI):
About 83,000 compounds went through this panel and 20% of them were active in at least one assay; those are over-represented in the sample as a whole.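 Growth was measured after 48 h exposure to one concentration of compound in 96-well plates. Values under 10 count as active.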 Activity calls are given as the source filed them.

Assays:
Experiment in all cases: NCI-60 one-dose screen, 48 h (100 = growth as untreated, 0 = no growth, -100 = all killed)
Settings in all cases: 10 µM unless noted
SK-MEL-2 melanoma = test system: SK-MEL-2 melanoma
EKVX NSCLC = test system: EKVX NSCLC
SN12C renal = test system: SN12C renal
UO-31 renal = test system: UO-31 renal
TK-10 renal = test system: TK-10 renal
ACHN renal = test system: ACHN renal
CAKI-1 renal = test system: CAKI-1 renal
A498 renal = test system: A498 renal
CCRF-CEM leukemia = test system: CCRF-CEM leukemia
MOLT-4 leukemia = test system: MOLT-4 leukemia
SR leukemia = test system: SR leukemia
RPMI-8226 leukemia = test system: RPMI-8226 leukemia
OVCAR-8 ovarian = test system: OVCAR-8 ovarian
OVCAR-5 ovarian = test system: OVCAR-5 ovarian
OVCAR-4 ovarian = test system: OVCAR-4 ovarian
SK-OV-3 ovarian = test system: SK-OV-3 ovarian
IGROV1 ovarian = test system: IGROV1 ovarian
OVCAR-3 ovarian = test system: OVCAR-3 ovarian
HS 578T breast = test system: HS 578T breast
NCI/ADR-RES ovarian = test system: NCI/ADR-RES ovarian

Measured: growth

O=c1nc(Nc2cccc(Cl)c2)oc2cc(Cl)oc(=O)c12
active: SK-MEL-2 melanoma -14.9% | SR leukemia 2.45%
inactive: EKVX NSCLC 116% | SN12C renal 86.1% | UO-31 renal 47.9% | TK-10 renal 98.1% | ACHN renal 81.3% | CAKI-1 renal 79.6% | A498 renal 103% | CCRF-CEM leukemia 56.7% | MOLT-4 leukemia 21.5% | RPMI-8226 leukemia 26.8% | OVCAR-8 ovarian 62.9% | OVCAR-5 ovarian 88% | OVCAR-4 ovarian 89.9% | SK-OV-3 ovarian 98.4% | IGROV1 ovarian 12.4% | OVCAR-3 ovarian 51.6% | HS 578T breast 62.3% | NCI/ADR-RES ovarian 89%

Nc1ccc(F)cc1F
inactive: SK-MEL-2 melanoma 101% | EKVX NSCLC 105% | SN12C renal 100% | UO-31 renal 98.4% | TK-10 renal 106% | ACHN renal 102% | CAKI-1 renal 94.7% | A498 renal 107% | CCRF-CEM leukemia 102% | MOLT-4 leukemia 107% | SR leukemia 107% | RPMI-8226 leukemia 102% | OVCAR-8 ovarian 116% | OVCAR-5 ovarian 96.3% | OVCAR-4 ovarian 123% | SK-OV-3 ovarian 116% | IGROV1 ovarian 105% | OVCAR-3 ovarian 116% | HS 578T breast 108% | NCI/ADR-RES ovarian 108%

c1ccc(-c2ccc3ccccc3c2)cc1
inactive: SK-MEL-2 melanoma 76.6% | EKVX NSCLC 103% | SN12C renal 96.1% | UO-31 renal 85.2% | TK-10 renal 97.7% | ACHN renal 88.9% | CAKI-1 renal 97.9% | A498 renal 84% | CCRF-CEM leukemia 99.6% | MOLT-4 leukemia 80.8% | SR leukemia 80.7% | RPMI-8226 leukemia 104% | OVCAR-8 ovarian 97.1% | OVCAR-5 ovarian 99.6% | OVCAR-4 ovarian 108% | SK-OV-3 ovarian 90.5% | IGROV1 ovarian 85.3% | OVCAR-3 ovarian 103% | HS 578T breast 84.5% | NCI/ADR-RES ovarian 105%

CC(C)(C)CC1(C)NC(=O)NC1=O (stereo unspecified)
active: CCRF-CEM leukemia -59.7%
inactive: SK-MEL-2 melanoma 166% | EKVX NSCLC 108% | SN12C renal 110% | UO-31 renal 100% | TK-10 renal 125% | ACHN renal 109% | CAKI-1 renal 102% | A498 renal 120% | MOLT-4 leukemia 93.2% | SR leukemia 134% | RPMI-8226 leukemia 73.3% | OVCAR-8 ovarian 109% | OVCAR-5 ovarian 89.1% | OVCAR-4 ovarian 106% | SK-OV-3 ovarian 115% | IGROV1 ovarian 125% | OVCAR-3 ovarian 120% | HS 578T breast 105% | NCI/ADR-RES ovarian 99.7%

OCC(O)COc1ccc(Cl)cc1Cl (stereo unspecified)
inactive: SK-MEL-2 melanoma 97.4% | EKVX NSCLC 96.5% | SN12C renal 95% | UO-31 renal 89.4% | TK-10 renal 101% | ACHN renal 93.2% | CAKI-1 renal 96% | A498 renal 99% | CCRF-CEM leukemia 119% | MOLT-4 leukemia 99.2% | SR leukemia 101% | RPMI-8226 leukemia 102% | OVCAR-8 ovarian 92.4% | OVCAR-5 ovarian 101% | OVCAR-4 ovarian 101% | SK-OV-3 ovarian 91.7% | IGROV1 ovarian 101% | OVCAR-3 ovarian 110% | HS 578T breast 102% | NCI/ADR-RES ovarian 110%

CC(=O)C1C(=O)C(=O)N(c2cccc([N+](=O)[O-])c2)C1=O (stereo unspecified)
inactive: SK-MEL-2 melanoma 114% | EKVX NSCLC 108% | SN12C renal 101% | UO-31 renal 105% | TK-10 renal 125% | ACHN renal 104% | CAKI-1 renal 102% | A498 renal 79.2% | CCRF-CEM leukemia 106% | MOLT-4 leukemia 101% | SR leukemia 95.6% | RPMI-8226 leukemia 107% | OVCAR-8 ovarian 106% | OVCAR-5 ovarian 113% | OVCAR-4 ovarian 103% | SK-OV-3 ovarian 102% | IGROV1 ovarian 109% | OVCAR-3 ovarian 117% | HS 578T breast 93.8% | NCI/ADR-RES ovarian 113%

Nc1cc(F)ccc1[N+](=O)[O-]
inactive: SK-MEL-2 melanoma 114% | EKVX NSCLC 100% | SN12C renal 98.6% | UO-31 renal 94.2% | TK-10 renal 104% | ACHN renal 104% | CAKI-1 renal 92.2% | A498 renal 102% | CCRF-CEM leukemia 110% | MOLT-4 leukemia 109% | SR leukemia 114% | RPMI-8226 leukemia 106% | OVCAR-8 ovarian 118% | OVCAR-5 ovarian 97.4% | OVCAR-4 ovarian 106% | SK-OV-3 ovarian 114% | IGROV1 ovarian 98.4% | OVCAR-3 ovarian 115% | HS 578T breast 98.7% | NCI/ADR-RES ovarian 107%

CCOC(=O)/C(C)=C\c1ccc(OC)c(OC)c1
inactive: SK-MEL-2 melanoma 112% | EKVX NSCLC 102% | SN12C renal 104% | UO-31 renal 95.1% | TK-10 renal 104% | ACHN renal 103% | CAKI-1 renal 96.1% | A498 renal 95.7% | CCRF-CEM leukemia 88.8% | MOLT-4 leukemia 94.5% | SR leukemia 86.5% | RPMI-8226 leukemia 103% | OVCAR-8 ovarian 101% | OVCAR-5 ovarian 99.3% | OVCAR-4 ovarian 101% | SK-OV-3 ovarian 103% | IGROV1 ovarian 105% | OVCAR-3 ovarian 103% | HS 578T breast 108% | NCI/ADR-RES ovarian 100%

O=Cc1c(O)c2ccccc2[nH]c1=O
inactive: SK-MEL-2 melanoma 106% | EKVX NSCLC 113% | SN12C renal 92.3% | UO-31 renal 81.6% | TK-10 renal 106% | ACHN renal 91.5% | CAKI-1 renal 98.1% | A498 renal 119% | CCRF-CEM leukemia 108% | MOLT-4 leukemia 104% | SR leukemia 114% | RPMI-8226 leukemia 109% | OVCAR-8 ovarian 95.1% | OVCAR-5 ovarian 98.5% | SK-OV-3 ovarian 105% | IGROV1 ovarian 104% | OVCAR-3 ovarian 134% | HS 578T breast 106% | NCI/ADR-RES ovarian 104%

Cn1c(=O)c2[nH]c(CCCCC(=O)O)nc2n(C)c1=O
inactive: SK-MEL-2 melanoma 111% | EKVX NSCLC 131% | SN12C renal 104% | UO-31 renal 105% | TK-10 renal 98.4% | ACHN renal 103% | CAKI-1 renal 106% | A498 renal 113% | CCRF-CEM leukemia 75.6% | MOLT-4 leukemia 102% | SR leukemia 112% | RPMI-8226 leukemia 91.2% | OVCAR-8 ovarian 101% | OVCAR-5 ovarian 112% | OVCAR-4 ovarian 124% | SK-OV-3 ovarian 113% | IGROV1 ovarian 110% | OVCAR-3 ovarian 113% | NCI/ADR-RES ovarian 108%

O=C(O)CC1=CCCCC1
inactive: SK-MEL-2 melanoma 119% | EKVX NSCLC 97.5% | SN12C renal 104% | UO-31 renal 89.1% | TK-10 renal 108% | ACHN renal 91.1% | CAKI-1 renal 97.7% | A498 renal 74.8% | CCRF-CEM leukemia 96.9% | MOLT-4 leukemia 97.5% | SR leukemia 96.7% | RPMI-8226 leukemia 96.6% | OVCAR-8 ovarian 104% | OVCAR-5 ovarian 98.5% | OVCAR-4 ovarian 100% | SK-OV-3 ovarian 117% | IGROV1 ovarian 96.1% | OVCAR-3 ovarian 101% | HS 578T breast 108% | NCI/ADR-RES ovarian 96.9%

CS(=O)CC(=N\O)/C(CS(C)=O)=N\O (stereo unspecified)
inactive: SK-MEL-2 melanoma 102% | EKVX NSCLC 99.1% | SN12C renal 97.6% | UO-31 renal 85.3% | TK-10 renal 106% | ACHN renal 107% | CAKI-1 renal 91.2% | A498 renal 111% | CCRF-CEM leukemia 101% | MOLT-4 leukemia 105% | SR leukemia 99.8% | RPMI-8226 leukemia 100% | OVCAR-8 ovarian 95.5% | OVCAR-5 ovarian 103% | OVCAR-4 ovarian 103% | SK-OV-3 ovarian 103% | IGROV1 ovarian 109% | OVCAR-3 ovarian 108% | HS 578T breast 106% | NCI/ADR-RES ovarian 108%

NNc1ncnc2nc[nH]c12
inactive: EKVX NSCLC 69.7% | SN12C renal 74.6% | UO-31 renal 30.9% | TK-10 renal 67.1% | ACHN renal 41.1% | CAKI-1 renal 42.3% | A498 renal 55.1% | CCRF-CEM leukemia 37.8% | MOLT-4 leukemia 56.2% | SR leukemia 32.5% | RPMI-8226 leukemia 13.4% | OVCAR-8 ovarian 16.4% | OVCAR-5 ovarian 63.7% | OVCAR-4 ovarian 44.6% | OVCAR-3 ovarian 79% | HS 578T breast 84.8% | NCI/ADR-RES ovarian 42.7%
active: SK-MEL-2 melanoma -7.36%

O=[N+]([O-])c1ccc2[nH]c(=S)n(/C=C(/c3ccc(Cl)cc3Cl)S(=O)(=O)Cc3ccc(Cl)cc3Cl)c2c1
inactive: SK-MEL-2 melanoma 102% | EKVX NSCLC 92.9% | SN12C renal 94.6% | UO-31 renal 97.2% | TK-10 renal 101% | ACHN renal 98.1% | CAKI-1 renal 97.4% | A498 renal 103% | CCRF-CEM leukemia 103% | MOLT-4 leukemia 98.3% | SR leukemia 83.1% | RPMI-8226 leukemia 98.7% | OVCAR-8 ovarian 93.7% | OVCAR-5 ovarian 108% | OVCAR-4 ovarian 95.9% | SK-OV-3 ovarian 99.1% | IGROV1 ovarian 104% | OVCAR-3 ovarian 117% | HS 578T breast 106% | NCI/ADR-RES ovarian 100%

CC(=O)Oc1c(Cl)cccc1-c1ccccc1
inactive: SK-MEL-2 melanoma 98.9% | EKVX NSCLC 103% | SN12C renal 96.6% | UO-31 renal 84.8% | TK-10 renal 107% | ACHN renal 108% | CAKI-1 renal 98.3% | A498 renal 96.9% | CCRF-CEM leukemia 101% | MOLT-4 leukemia 107% | SR leukemia 99.9% | RPMI-8226 leukemia 99.3% | OVCAR-8 ovarian 100% | OVCAR-5 ovarian 108% | OVCAR-4 ovarian 110% | SK-OV-3 ovarian 104% | IGROV1 ovarian 102% | OVCAR-3 ovarian 103% | HS 578T breast 90.7% | NCI/ADR-RES ovarian 97.3%

Cc1ccc2nc(-c3ccc(N=Cc4ccccc4O)cc3)sc2c1
inactive: SK-MEL-2 melanoma 101% | EKVX NSCLC 90.3% | SN12C renal 90.4% | UO-31 renal 60% | TK-10 renal 139% | ACHN renal 90.6% | CAKI-1 renal 67.7% | A498 renal 64.5% | CCRF-CEM leukemia 77.4% | MOLT-4 leukemia 82.3% | SR leukemia 88.8% | RPMI-8226 leukemia 70.8% | OVCAR-8 ovarian 87.5% | OVCAR-5 ovarian 92.2% | OVCAR-4 ovarian 78.6% | SK-OV-3 ovarian 115% | IGROV1 ovarian 64% | OVCAR-3 ovarian 84.8% | HS 578T breast 102% | NCI/ADR-RES ovarian 77.7%
